Most compounds without a hit are left out; they make up all but 3.1% or so of the library.
A549 viability – Nrf2 qHTS screen for inhibitors: counterscreen for cytotoxicity | Potency, µM (top dose mostly 46 µM), for the others: top-dose activity change, negative = cytotoxicity, actives largely listed as inhibitors | A549 ARE-Fluc cells, CellTiter-Fluor viability, 18-24 h | 0.16% of 390,000 active; also: % is scaled to controls: 0 for no effect and ±100 for the full control effect
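A549 ARE-Fluc cells in 5% FBS OPTI-MEM, 5000 cells/well, rested 2 h then exposed to compounds in concentration-response for 18-24 h at 37 °C. Viability by CellTiter-Fluor fluorescence (Ex 405/Em 525) after 30 min; luciferase luminescence (BugLite, 15 min, RT) read afterwards.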
IDH1 R132H inh – qHTS for Inhibitors of mutant isocitrate dehydrogenase 1 (IDH1): qHTS | IDH1-R132H enzyme, NADPH consumption, diaphorase/resazurin fluorescence | Potency, µM (doses to about 76.6 µM), inactives show at the top dose activity change, negative = inhibition, most hits filed as inhibitors | AID 602179, 2012 | 0.093% of 390,000 active; also: % is scaled to controls: 0 for no effect and ±100 for the full control effect; nearly all actives have a fitted effect of over 65% in size
Target sequence (O75874 whole entry R132H, stated change not applied): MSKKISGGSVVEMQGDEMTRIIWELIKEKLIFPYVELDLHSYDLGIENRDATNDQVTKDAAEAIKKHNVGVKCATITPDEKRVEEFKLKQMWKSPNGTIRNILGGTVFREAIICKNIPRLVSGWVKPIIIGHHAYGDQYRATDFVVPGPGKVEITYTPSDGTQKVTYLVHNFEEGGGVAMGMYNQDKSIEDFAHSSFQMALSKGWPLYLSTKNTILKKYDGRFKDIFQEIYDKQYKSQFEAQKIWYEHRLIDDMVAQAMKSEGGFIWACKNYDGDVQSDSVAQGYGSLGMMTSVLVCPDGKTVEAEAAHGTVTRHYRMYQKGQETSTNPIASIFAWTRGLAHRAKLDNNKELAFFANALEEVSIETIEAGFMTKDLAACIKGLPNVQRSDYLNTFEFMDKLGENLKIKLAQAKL
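IDH1-R132H (0.5 ug/mL) preincubated 30 min with compound, then NADPH (0.016 mM) and alpha-KG (2 mM) added; 80 min at RT, pH 7.5. Remaining NADPH coupled via diaphorase/resazurin to fluorescence (540/590 nm); concentration-response curves normalized to no-enzyme control.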
Nrf2 inh – Nrf2 qHTS screen for inhibitors. A549 ARE-Fluc reporter, luciferase luminescence, 18-24 h. Potency, µM (titrated, usually from 46 µM), without a hit: at the highest dose activity change, negative = inhibition, hits mostly inhibitors. 2.1% of 360,000 active. AID 504444, 2011; also: % is scaled to controls: 0 for no effect and ±100 for the full control effect; nearly all actives have a fitted effect of over 60% in size
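Two sequential reads on A549 ARE_Fluc cells exposed to compound for 18-24 h: a CellTiter-Fluor fluorescence read for viability, then a luciferase luminescence read for Nrf2/ARE activity.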
TrxR1 substrate – qHTS Assay for Substrates of Mammalian Selenoprotein Thioredoxin Reductase 1 (TrxR1): qHTS; Thioredoxin reductase 1, cytoplasmic (Rattus norvegicus), O89049; purified TrxR1 substrate turnover, NADPH consumption readout; Potency, µM (top dose mostly 114 µM), for inactives: at the top dose activity change, negative = substrate turnover; 0.01% of 390,000 active; AID 588456, 2011; also: % is scaled to controls: 0 for no effect and ±100 for the full control effect; nearly all actives have a fitted effect of over 50% in size
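Rat TrxR1, dispensed at 90 nM, was prereduced with 400 uM NADPH (final) for 5 min at ~22 deg C, then incubated with compound 15 min before 400 uM selenite. A first-read NADPH fluorescence drop versus no-compound background flagged substrates.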
Mito fusion act – qHTS Assay for Small Molecule Inhibitors of Mitochondrial Division or Activators of Mitochondrial Fusion; Potency, µM (highest dose often 46.1 µM), without a hit: top-dose growth rescue (activation), actives largely listed as activators; S. cerevisiae fusion-defective mutant growth rescue, CellTiterGlo 48 h; 0.23% of 320,000 active; AID 485298, 2010; also: % of control where 0% means no effect; nearly all actives have a fitted effect of over 45% in size
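S. cerevisiae fusion-defective temperature-sensitive mutants (e.g. fzo1-1, mgm1-5) grown 48 h at 37C in YPEG (ethanol/glycerol non-fermentable) medium with 23 nl compound per well; growth rescue read as CellTiterGlo luminescence.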
TrxR1 inh – qHTS Assay for Inhibitors of Mammalian Selenoprotein Thioredoxin Reductase 1 (TrxR1): qHTS. Thioredoxin reductase 1, cytoplasmic (Rattus norvegicus), O89049. recombinant rTrxR1, NADPH fluorescence consumption, selenite substrate. Potency, µM (titrated, usually from 114 µM), for the others: top-dose activity change, negative = inhibition, most hits filed as inhibitors. 1% of 390,000 active; also: % is scaled to controls: 0 for no effect and ±100 for the full control effect; nearly all actives have a fitted effect of over 65% in size
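Rat TrxR1 (90 nM in the dispensed reagent) was pre-reduced with 400 uM NADPH for 5 min at room temperature, then incubated with compound for 15 min. After 400 uM selenite was added, NADPH fluorescence (Ex 340/Em 450 nm) was followed for 8 min.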
Starred values were filed as active, the others as inactive; ? = inconclusive; · = not tested or not shown; [ ] = another dose, or the depositor's remark. Calls follow the shape of the dose curve; as a rule, active = well fitted curve in the direction sought with a large enough effect; inconclusive = small, poorly fitted or top-dose-only effect, or another doubt; inactive = no such curve, though single readings can be large; an effect the other way counts as inactive or inconclusive. Potency is read from the fitted curve at half-maximal effect.

SMILES	A549 viability	IDH1 R132H inh	Nrf2 inh	TrxR1 substrate	Mito fusion act	TrxR1 inh
CCCc1nn2c(=O)cc(COC(=O)c3cccc(NC(=O)c4cccs4)c3)nc2s1	1.5%	25.3%	·	-6.0%[57.1 µM]	·	0.7%[57.1 µM]
COc1ccccc1NC(=O)c1nc(S(=O)(=O)Cc2ccccc2)ncc1Cl	-27.2%	8.4%	?	-0.1%	-15.4%	3.55µM*
CCc1ccc2c(c1)NC(c1ccc(C)cc1)=NC(c1cccs1)=N2	-27.5%	-0.7%	-5.6%	-9.9%	·	11.1%
O=C(Nc1ccc(NC(=O)c2ccccc2F)cn1)c1ccco1	2.3%	5.2%	?	-3.1%[57.1 µM]	-7.5%	14.1µM*
Cc1ccc(-c2nnc(N3CCCCCC3)c3ccccc23)cc1	?	-14.3%	23.1µM*	0.2%[57.1 µM]	-0.3%	-6.1%[57.1 µM]
Cc1nc2ccc(NC(=O)c3ccc4ccccc4n3)cc2s1	1.5%	22.2%	?	-7.4%	3.98µM*	7.7%[57.1 µM]
COc1ccc2oc(-c3ccc(NC(=O)c4ccc(Cl)cc4Cl)cc3)nc2c1	1.3%	0.0%	?	-3.6%	·	6.0%
CC1=C(C(=O)OCc2ccc3c(c2)OCO3)C(c2ccccc2)NC(=O)N1 (stereo unspecified)	-2.0%	-1.6%	8.2µM*	2.1%	0.6%	-1.4%
N#C/C(=C\c1ccc[nH]1)C(=O)c1ccccc1	1.7%	0.5%	-2.0%	2.9%	0.7%	7.9%
Cc1ccc(S(=O)c2snnc2C)cc1 (stereo unspecified)	-10.1%	-7.9%	-25.1%	5.2%	-6.8%	18.0%
CCOc1ccc(S(=O)(=O)N2CCN(c3nc(-c4ccccc4)nc4ccccc34)CC2)cc1	-1.0%	·	-6.6%	2.8%	·	30.5%
CC(C)C(C(=O)O)N1C(=O)/C(=C/C=C/c2ccco2)SC1=S (stereo unspecified)	?	-3.5%	-2.1%	?	-1.2%	31.6µM*
Cc1cc(CNCCN(C)C)c(C)n1-c1cc(S(=O)(=O)N2CCOCC2)ccc1N1CCCC1	6.1%	2.2%	-1.2%	27.5%	·	89.1µM*
Cc1c(Cl)cnc(NC(=O)COC(=O)C(NC(=O)c2ccco2)C(C)C)c1Cl (stereo unspecified)	-0.5%	6.3%	?	1.4%	-0.8%	50.1µM*
O=C(Nc1ccc(-c2nc3ccccc3o2)cc1)c1ccc(N2CCOCC2)c([N+](=O)[O-])c1	?	5.5%	16.4µM*	16.3%[57.1 µM]	-2.2%	23.9%[57.1 µM]
COc1cc(OC)c(NC(=O)c2cc(CN3CCOCC3)on2)cc1Cl	-6.7%	-7.7%	5.5%	-0.3%[57.1 µM]	·	12.6%[57.1 µM]
CN(C1CCCCC1)S(=O)(=O)c1ccc(NC(=O)c2ccc(Br)o2)cc1	-12.1%	-0.3%	?	10.3%[57.1 µM]	11.2µM*	14.0%[57.1 µM]
O=c1cc(CSc2nnc(-c3cccs3)n2Cc2ccccc2)nc2sc3ccccc3n12	-29.0%	3.4%	25.9µM*	4.5%[57.1 µM]	21.6%	-1.9%[57.1 µM]
O=C(NC(c1ccc(Cl)cc1)c1cc(Cl)c2cccnc2c1O)c1cccnc1 (stereo unspecified)	?	-23.3%	10.3µM*	4.2%	29.7%	8.7%
COc1ccc(Cn2c(=O)[nH]c3cc(C(=O)NCc4ccc5c(c4)OCO5)ccc3c2=O)cc1	-1.6%	-5.4%	?	8.7%[57.1 µM]	·	19.7%[57.1 µM]
O=C(/C=C/c1ccco1)NCc1ccc2c(c1)OCO2	0.4%	0.0%	0.2%	2.2%	-4.5%	35.5µM*
COCc1ccc(C(=O)N2CCCC(CNC(=O)c3ccc(F)cc3)C2)o1 (stereo unspecified)	-10.9%	-3.5%	0.0%	-7.8%	2.3%	35.5µM*
CCc1ccc(S(=O)(=O)/N=C2\C=C(Nc3cccc(C(=O)O)c3)C(=O)c3ccccc32)cc1	?	4.6%	20.6µM*	-13.2%	-12.9%	-13.4%
Cc1cccc(OCc2nc(C#N)c(NCc3ccc4c(c3)OCO4)o2)c1	-4.7%	2.2%	-9.3%	-1.8%	7.08µM*	2.3%
Cc1c(Cl)cccc1NC(=O)CCCn1nc(C)c2sc3ccccc3c2c1=O	-5.4%	10.7%	1.6%	13.4%	·	11.9%
COc1cccc(C(=O)N/N=C/c2ccc(Oc3ccc([N+](=O)[O-])cn3)c(OC)c2)c1	?	1.3%	23.1µM*	-2.0%	-2.9%	12.5%

Screening results from PubChem.
